Test systems include AURKA; AURKB; AURKC; AXL; BLK; BMPR1A; BMPR1B; BMPR2.
Conditions in all cases: concentration: 1 μM, replicates: in singlicate; n = 1
A further experiment concerns T1, ASK2.
T1 construct: gene MAP3K6

The next experiment concerns T2, BIKE.
T2 construct: gene BMP2K
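Also: KINOMEscan kinase panel screen.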

In the case of `CCOc1nccc(-c2c(-c3ccc(F)cc3)ncn2C2CCNCC2)n1` [SB-249175], the “%Inh” value in the experiment on ASK2 worked out at 0%; in the experiment on AURKA, 52%; with AURKB, 59%; with AURKC, 15%; in the experiment on AXL, 54%; with BIKE it was 0%. For the same compound, the “%Inh” value with BLK is recorded as 0%; with BMPR1A, 100%; with BMPR1B, 20%; in the experiment with BMPR2, 26%.

Regarding `CN(c1ccc(NC(=O)Nc2cccc(Cl)c2)cc1)c1ccnc(N)n1.Cl` [GW830707], the “%Inh” value in the experiment on ASK2 was 15%; with AURKA, 28%; with AURKB, 68%; in the experiment with AURKC, 70%; with AXL it was 37%; in the experiment with BIKE, 4%. Further, the “%Inh” value in the experiment on BLK was determined as 0%; in the experiment on BMPR1A it was 0%; in the experiment with BMPR1B, 0%; with BMPR2, 52%.

As for `N#CC1(c2cccc(C(=O)Nc3cccc(Oc4ccc5nc(NC(=O)C6CC6)sc5n4)c3)c2)CC1`, the “%Inh” value was found to be 3% with ASK2; 0% in the experiment with AURKA; 57% in the experiment with AURKB; 48% with AURKC; 62% in the experiment with AXL; 1% in the experiment on BIKE. Moreover, the “%Inh” value with BLK is 95.2%; in the experiment with BMPR1A, 0%; in the experiment on BMPR1B, 0%; in the experiment with BMPR2 it was 0%.

`Cn1cc(-c2ccc3c(c2)CCN3C(=O)Cc2cc(F)cc(C(F)(F)F)c2)c2c(N)ncnc21` [GSK2635225]: the “%Inh” value in the experiment with ASK2 stood at 0%; in the experiment with AURKA, 20%; in the experiment on AURKB, 56%; in the experiment with AURKC it was 54%; in the experiment with AXL it was 94%; with BIKE it was 23%. Also, the “%Inh” value came out at 40% in the experiment with BLK, 0% with BMPR1A, 0% with BMPR1B and 0% in the experiment with BMPR2.

For the compound `COC(=O)Nc1nc2cc(Oc3ccc(NC(=O)Nc4cccc(SC)c4)cc3)ccc2[nH]1.Cl` [GW697999], the “%Inh” value in the experiment on ASK2 came out at 0%; in the experiment with AURKA it was 0%; in the experiment with AURKB, 92.5%; in the experiment with AURKC it was 43%; with AXL it was 90.1%; with BIKE, 6%. Further, the “%Inh” value in the experiment with BLK came out at 65%; in the experiment with BMPR1A, 0%; with BMPR1B it was 0%; in the experiment on BMPR2, 4%.

In the case of `Nc1ncc(-c2cn[nH]c2)c2scc(-c3ccc4c(c3)CCN4C(=O)Cc3ccccc3)c12` [GSK2593067], the “%Inh” value in the experiment on ASK2 is listed as 21%; with AURKA, 13%; in the experiment with AURKB it was 98.6%; in the experiment with AURKC, 87%; in the experiment with AXL, 98.8%; with BIKE, 67%. Also, the “%Inh” value in the experiment with BLK amounted to 96%; in the experiment with BMPR1A it was 0%; in the experiment on BMPR1B, 0%; in the experiment with BMPR2 it was 0%.

`COc1cc(Nc2ccnc3cc(-c4ccncc4)ccc23)cc(OC)c1OC.Cl` [GW494610]: the “%Inh” value in the experiment with ASK2 is reported as 0%; in the experiment with AURKA, 0%; in the experiment on AURKB, 82%; with AURKC, 27%; in the experiment on AXL it was 31%; with BIKE it was 0%. Besides, the “%Inh” value in the experiment with BLK was determined as 94.9%; in the experiment with BMPR1A, 62%; with BMPR1B, 99%; with BMPR2 it was 10%.

Take `CSc1ccc(NC2=C(c3ccc(Cl)cc3)C(=O)NC2=O)cc1` [SB-317658]: the “%Inh” value with ASK2 stood at 25%; with AURKA it was 32%; with AURKB it was 9%; in the experiment on AURKC, 2%; in the experiment with AXL, 10%; with BIKE, 0%. Also, the “%Inh” value was 0% in the experiment with BLK, 6% with BMPR1A, 0% with BMPR1B and 0% with BMPR2.

Consider `COc1cc(Nc2nccc(N3CCC(NS(=O)(=O)c4ccc(NC(C)=O)cc4)CC3)n2)cc(OC)c1OC` [GSK1379825], for which the “%Inh” value with ASK2 was 9%; in the experiment on AURKA, 59%; with AURKB, 71%; in the experiment with AURKC, 71%; with AXL it was 14%; in the experiment on BIKE it was 75%. Also, the “%Inh” value in the experiment with BLK was 50%; in the experiment with BMPR1A, 29%; in the experiment with BMPR1B it was 0%; in the experiment on BMPR2, 0%.

As for `Cl.N#CCc1ccc(Nc2nccc(Nc3ccc(Oc4ccccc4)cc3)n2)cc1` [GW639905], the “%Inh” value with ASK2 came to 7%; with AURKA, 6%; in the experiment on AURKB it was 31%; with AURKC, 34%; in the experiment on AXL it was 22%; in the experiment with BIKE it was 26%. Also, the “%Inh” value was 94.1% with BLK, 0% in the experiment with BMPR1A, 0% with BMPR1B and 0% in the experiment on BMPR2.

Turning to `Cl.Cl.NCC(NC(=O)c1cc(-c2cccnc2)c(-c2ccnc3[nH]ccc23)s1)c1ccccc1` (stereo not shown) [GSK1323434], the “%Inh” value in the experiment with ASK2 amounted to 16%; in the experiment on AURKA, 15%; in the experiment with AURKB, 19%; in the experiment on AURKC, 36%; in the experiment on AXL, 23%; with BIKE it was 63%. Moreover, the “%Inh” value with BLK was found to be 40%; with BMPR1A, 0%; in the experiment on BMPR1B, 51%; in the experiment on BMPR2, 5%.

Consider `COc1cccc(-c2nc(-c3ccccc3)[nH]c2-c2ccncc2)c1` [SB-610250], for which the “%Inh” value with ASK2 is reported as 11%; in the experiment with AURKA, 0%; with AURKB, 39%; in the experiment with AURKC it was 0%; with AXL, 15%; in the experiment on BIKE it was 0%. Moreover, the “%Inh” value was found to be 60% in the experiment on BLK, 0% in the experiment with BMPR1A, 0% with BMPR1B and 0% in the experiment on BMPR2.

Turning to `O=C(Nc1n[nH]c2nc(-c3ccccc3)ccc12)C1CC1` [SB-708999], the “%Inh” value in the experiment on ASK2 was found to be 32%; in the experiment on AURKA, 22%; in the experiment with AURKB, 15%; in the experiment on AURKC, 8%; in the experiment with AXL, 0%; with BIKE, 40%. In addition, the “%Inh” value stood at 0% in the experiment on BLK, 0% with BMPR1A, 6% with BMPR1B and 10% with BMPR2.

With `Cc1ccc(NC(=O)c2ccnc(N3CCCCC3)c2)cc1-c1ccc(C(=O)NCC2CC2)cc1` [GW775610], the “%Inh” value in the experiment on ASK2 was found to be 0%; with AURKA it was 66%; with AURKB, 25%; with AURKC, 35%; with AXL it was 31%; with BIKE it was 10%. Also, the “%Inh” value in the experiment with BLK worked out at 10%; in the experiment on BMPR1A, 0%; with BMPR1B, 0%; with BMPR2 it was 0%.

As to `COc1cccc(C2=C(Nc3cccc(O)c3)C(=O)NC2=O)c1` [SB-390771], the “%Inh” value in the experiment with ASK2 worked out at 0%; with AURKA it was 16%; in the experiment with AURKB, 24%; with AURKC it was 0%; with AXL it was 1%; in the experiment with BIKE, 0%. Moreover, the “%Inh” value with BLK was found to be 0%; in the experiment with BMPR1A, 0%; in the experiment on BMPR1B, 0%; in the experiment on BMPR2, 36%.

As for `Cc1ccc(-c2ccc3occ(-c4ccc(S(C)=O)cc4)c3c2)nn1` (stereo not shown), the “%Inh” value in the experiment with ASK2 came out at 0%; with AURKA it was 0%; in the experiment with AURKB, 3%; in the experiment on AURKC, 0%; with AXL, 0%; in the experiment with BIKE, 0%. Further, the “%Inh” value is reported as 0% in the experiment with BLK, 15% with BMPR1A, 0% in the experiment on BMPR1B and 0% with BMPR2.

These data come from publication PMC5540273 (PLoS ONE, 2017).
